This is part of a sample that, as a whole, favours compounds with a hit. Of some 83,000 tested, about 20% had one in any assay.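 Cell lines were cultured in 96-well plates, exposed to a single compound concentration, and assessed for percent growth 48 hours later.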 Unmarked numbers belong to inactive results. Activity calls are given as the source filed them. How the source made its calls: active means growth percent below 10; inactive means the rest.

Some test systems named below: HT29 colon; SNB-75 CNS; SNB-19 CNS; U251 CNS; PC-3 prostate; SK-MEL-5 melanoma; UACC-62 melanoma; LOX IMVI melanoma; SK-MEL-28 melanoma; SK-MEL-2 melanoma.
Test in all cases: NCI-60 one-dose screen, 48 h (100 = growth as untreated, 0 = no growth, -100 = all killed)
Holding throughout (conditions): 10 µM

Turning to `Nc1c(C(=O)Nc2ccccc2)sc2nc3c(cc12)C(O)CCC3` (configuration not stated), the growth was 6.61% (active) in the assay on HT29 colon; 36.6% in the assay with SNB-75 CNS; 58.6% with SNB-19 CNS; 23.9% with U251 CNS; 31.8% in the assay with PC-3 prostate; 42.4% in the assay with SK-MEL-5 melanoma. Also, the growth in the assay on UACC-62 melanoma is 55.4%; with LOX IMVI melanoma, 47.5%; in the assay on SK-MEL-28 melanoma, 62.6%; in the assay on SK-MEL-2 melanoma, 37.8%.

On to `O=C(CSSCC(=O)c1ccc(Cl)cc1)c1ccc(Cl)cc1`, for which the growth in the assay with HT29 colon was 92.6%; with SNB-75 CNS, 62%; in the assay with SNB-19 CNS, 52.8%; in the assay with U251 CNS, 53.7%; with PC-3 prostate it was 61.1%; in the assay with SK-MEL-5 melanoma, 29.7%. Besides, the growth in the assay with UACC-62 melanoma was 57.8%; with LOX IMVI melanoma it was 40.7%; in the assay with SK-MEL-28 melanoma, 59.5%; in the assay on SK-MEL-2 melanoma, 79.5%.

Turning to `CCN1CCC2(CC1)OC(c1ccccc1)C(c1ccccc1)O2` (configuration not stated), the growth is 96% in the assay on HT29 colon; 88.2% with SNB-75 CNS; 112% in the assay with SNB-19 CNS; 109% in the assay with U251 CNS; 89.1% in the assay with PC-3 prostate; 105% with SK-MEL-5 melanoma. The growth in the assay with UACC-62 melanoma is 115%; in the assay on LOX IMVI melanoma, 90.8%; in the assay on SK-MEL-28 melanoma it was 107%; in the assay on SK-MEL-2 melanoma it was 105%.

In the case of `COC(=O)C1=NNC(=S)N(c2cc(C)[nH]n2)C(=O)C1`, the growth in the assay on HT29 colon was 113%; in the assay with SNB-75 CNS, 93.9%; in the assay with SNB-19 CNS, 98%; with U251 CNS it was 101%; in the assay with PC-3 prostate, 99.1%; with SK-MEL-5 melanoma, 101%. The growth is 103% with UACC-62 melanoma, 95.9% in the assay with LOX IMVI melanoma, 114% in the assay with SK-MEL-28 melanoma and 100% in the assay on SK-MEL-2 melanoma.

Take `CC1(C)N=C(N)N=C(N)N1c1ccc(CCc2ccccc2)c(Cl)c1`: the growth in the assay with HT29 colon is 1.41% (active); in the assay on SNB-75 CNS, 35.8%; in the assay on SNB-19 CNS, 31.6%; in the assay with U251 CNS it was 13.2%; in the assay on PC-3 prostate, 18.7%; in the assay on SK-MEL-5 melanoma, 0.745% (active). Besides, the growth with UACC-62 melanoma was 23%; in the assay with LOX IMVI melanoma, 12.6%; with SK-MEL-28 melanoma, 30.3%; in the assay on SK-MEL-2 melanoma, 34.9%.

Regarding `CCCCCCCCCCCCC1C/C=C\CCCC(=O)O1` (configuration not stated), the growth in the assay on HT29 colon was 107%; in the assay with SNB-75 CNS it was 102%; in the assay on SNB-19 CNS it was 110%; with U251 CNS, 109%; with PC-3 prostate it was 112%; in the assay on SK-MEL-5 melanoma, 109%. The growth in the assay with UACC-62 melanoma was 108%; in the assay on LOX IMVI melanoma, 113%; with SK-MEL-28 melanoma, 126%; in the assay with SK-MEL-2 melanoma it was 111%.

With `COc1ccc2c(c1)sc1nc(-c3ccccc3)c(-c3cccnc3)n12`, the growth with HT29 colon was 91.5%; with SNB-75 CNS, 95.5%; with SNB-19 CNS, 103%; in the assay with U251 CNS, 96.2%; in the assay with PC-3 prostate, 88.9%; in the assay on SK-MEL-5 melanoma, 77.7%. Moreover, the growth in the assay on UACC-62 melanoma is 82.7%; in the assay on LOX IMVI melanoma, 91.4%; in the assay with SK-MEL-28 melanoma it was 110%; with SK-MEL-2 melanoma, 120%.

`CCN(CCCCCCCCCCN1CC(=O)N(CCCCCCCCCCN(CC)Cc2ccccc2OC)CC1=O)Cc1ccccc1OC`: the growth in the assay on HT29 colon was -57.8% (active); in the assay with SNB-75 CNS it was -15.7% (active); in the assay on SNB-19 CNS, -20% (active); in the assay with U251 CNS it was -71.1% (active); with PC-3 prostate, -40.9% (active); in the assay on SK-MEL-5 melanoma, -100% (active). Moreover, the growth is -80.5% (active) in the assay on UACC-62 melanoma, -86.6% (active) with LOX IMVI melanoma and -60.6% (active) in the assay on SK-MEL-2 melanoma.

As to `CCOC(=O)C1(CC(C)C)CCOC1=O` (configuration not stated), the growth in the assay on HT29 colon is 104%; with SNB-75 CNS it was 86.8%; in the assay with SNB-19 CNS it was 102%; in the assay with U251 CNS, 95.2%; in the assay on PC-3 prostate it was 93.3%; with SK-MEL-5 melanoma, 104%. The growth was 96.7% in the assay with UACC-62 melanoma, 96.8% in the assay with LOX IMVI melanoma, 103% in the assay on SK-MEL-28 melanoma and 113% in the assay on SK-MEL-2 melanoma.

Turning to `CCOC(=O)N1C=CC2C=CC1C1C=CC=CC2N1C(=O)OCC` (configuration not stated), the growth was 94.8% in the assay with HT29 colon; 80.4% in the assay with SNB-75 CNS; 94.1% with SNB-19 CNS; 93.5% with U251 CNS; 90.1% in the assay with PC-3 prostate; 84.1% in the assay on SK-MEL-5 melanoma. Further, the growth in the assay on UACC-62 melanoma is 91.6%; in the assay with LOX IMVI melanoma, 102%; with SK-MEL-28 melanoma it was 87.8%; in the assay with SK-MEL-2 melanoma it was 90.9%.

For `CCCCCCCCCCCCCCCCCCOCC(COCCOCC[N+]1(CCCCCC(=O)[O-])CCCC1)Oc1ncccn1` (configuration not stated), the growth was 22.7% in the assay with HT29 colon; 6.6% (active) with SNB-75 CNS; 18.5% with SNB-19 CNS; 8.23% (active) with U251 CNS; 0.371% (active) in the assay on PC-3 prostate; 45.3% with SK-MEL-5 melanoma. Besides, the growth was 54.4% with UACC-62 melanoma, 39.9% in the assay on LOX IMVI melanoma and 70.3% in the assay with SK-MEL-2 melanoma.

Take `O=C(Nc1ccc(Cl)c(Cl)c1)Nc1c(Oc2ccc(Cl)c(Cl)c2)ccc(Cl)c1S(=O)(=O)O`: the growth is 4.55% (active) in the assay with HT29 colon; -11.6% (active) in the assay on SNB-75 CNS; 48.3% in the assay on SNB-19 CNS; 22.1% in the assay with U251 CNS; 19.6% in the assay with PC-3 prostate; 7.15% (active) in the assay with SK-MEL-5 melanoma. The growth in the assay with UACC-62 melanoma is 31.6%; in the assay with LOX IMVI melanoma, 33.8%; with SK-MEL-28 melanoma, 54.8%; in the assay with SK-MEL-2 melanoma, -1.82% (active).

As to `CN(C)N=Nc1nn(C(=O)Nc2ccc(Cc3ccccc3)cc2)c2ccccc12`, the growth with HT29 colon is 41%; in the assay with SNB-75 CNS, 101%; in the assay on SNB-19 CNS it was 64%; in the assay with U251 CNS it was 67.9%; with PC-3 prostate, 29.5%; with SK-MEL-5 melanoma, -37.5% (active). Besides, the growth in the assay on UACC-62 melanoma is -8.25% (active); in the assay with LOX IMVI melanoma it was 1.48% (active); in the assay on SK-MEL-28 melanoma, 43.2%; in the assay on SK-MEL-2 melanoma, 58.4%.

As for `CN(C)CCN1C(=O)c2cccc3cc(N)cc(c23)C1=O`, the growth in the assay on HT29 colon was 9.24% (active); with SNB-75 CNS it was -5.61% (active); in the assay with SNB-19 CNS, 24.5%; in the assay with U251 CNS it was 18.4%; in the assay with PC-3 prostate, 12.6%; in the assay with SK-MEL-5 melanoma it was 8.79% (active). The values for the growth in the assay with UACC-62 melanoma, with LOX IMVI melanoma and with SK-MEL-2 melanoma were 13.3%, 6.24% (active) and 29.1%, respectively.

The values above are taken from PubChem BioAssay (NCI).
